Reference: PubChem BioAssay AID493168 (National Center for Advancing Translational Sciences (NCATS), 2011)
Records with an inconclusive call do not appear. Active and inactive are the calls of the source. Calls come from the whole dose curve; as a rule, active = well fitted inhibition curve with a large enough effect; inconclusive = small, poorly fitted or top-dose-only effect, or effect the other way; inactive = flat fitted curve, though single readings scatter.

Biological target: Ubiquitin carboxyl-terminal hydrolase 2 (Homo sapiens) (UniProt O75604)
Test: Confirmation Assay for Inhibitors of Ubiquitin-specific Protease USP2a Using CHOP2 as the Reporter; note: nearly all actives have a fitted effect of over 55% in size
Settings: USP2 core, Ub-CHOP2 coupled reporter fluorescence; series mostly up to 38.3 µM
How it was run: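 USP2 core (10 nM final) was preincubated with compound for 30 min at RT in Tris-HCl pH 8.0, CaCl2, beta-mercaptoethanol, CHAPS. Ub-CHOP2 and reporter substrate (25 nM final each) were added, and fluorescence (Ex 485/Em 531 nm) was read after 60 min.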

Chain of Ubiquitin carboxyl-terminal hydrolase 2 (Homo sapiens) (O75604 whole entry, looked up): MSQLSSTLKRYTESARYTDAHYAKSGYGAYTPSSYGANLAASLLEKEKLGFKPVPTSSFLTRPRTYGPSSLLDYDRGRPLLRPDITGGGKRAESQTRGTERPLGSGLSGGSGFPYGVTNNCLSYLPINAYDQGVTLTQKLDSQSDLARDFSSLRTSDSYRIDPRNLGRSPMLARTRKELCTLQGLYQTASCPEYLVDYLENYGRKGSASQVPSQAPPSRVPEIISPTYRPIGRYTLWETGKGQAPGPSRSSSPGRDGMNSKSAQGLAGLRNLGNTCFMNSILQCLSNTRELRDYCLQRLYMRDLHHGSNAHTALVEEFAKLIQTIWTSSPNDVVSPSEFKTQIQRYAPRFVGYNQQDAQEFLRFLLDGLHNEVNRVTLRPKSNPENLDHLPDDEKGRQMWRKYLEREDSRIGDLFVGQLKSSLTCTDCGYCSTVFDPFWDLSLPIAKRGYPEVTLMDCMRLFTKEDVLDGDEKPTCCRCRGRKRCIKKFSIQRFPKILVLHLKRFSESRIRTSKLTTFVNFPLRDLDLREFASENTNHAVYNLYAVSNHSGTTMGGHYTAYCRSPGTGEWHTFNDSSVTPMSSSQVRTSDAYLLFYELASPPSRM

Potency, inactive:
Cc1ccc(CNC(=O)CCNS(=O)(=O)c2ccc(C)cc2)cc1, O=C(Nc1cnn(Cc2ccccc2)c1)c1nc2ncccn2n1, CCC(CO)Nc1nc(CN2CCCCC2)nc2scc(-c3ccccc3)c12 (stereo not given), Cc1onc(-c2ccccc2)c1C(=O)N1CCN(C)CC1, O=C(OCc1nc2ccccc2[n+]([O-])c1C(=O)c1ccccc1)c1cccs1, O=C(Nc1ccc2c(c1)OCO2)NC1(C(F)(F)F)Oc2ccccc2O1, COC(=O)c1[nH]c2cc(OC)ccc2c1N, O=S(=O)(NC1CCSc2ccccc21)c1ccccc1 (stereo not given), CC(=O)Nc1cc[n+](CC(=O)c2ccc(Cl)cc2)cc1, Cc1cc(Cl)ccc1NC(=S)NCCCN1CCCC1=O, CCn1nnnc1SCC(=O)Nc1cccc(C)n1, COC(=O)CCC(=O)Nc1sc2c(c1C#N)CCCC2, Cc1cc(N2CCOCC2)nc(SCC(=O)c2ccc(Cl)cc2)n1, Cc1cccc(-c2nnc3n2N=C(c2ccc(Br)cc2)CS3)c1, CC1(C)CC(=O)C2=C(C1)Oc1ncn(CCCO)c(=N)c1C2c1ccccc1 (stereo not given), CC(C)OCCCNC(=O)c1c(N)n(/N=C/c2ccccn2)c2nc3ccccc3nc12, COCc1c(C(=O)OCC(=O)c2c(N)n(CC(C)C)c(=O)n(C)c2=O)oc2ccccc12, COc1ccccc1C(=O)N1CCN=C1SC, O=c1oc2c(CN3CCCCC3)c(O)ccc2c2c1CCCCC2, CCOC(=O)c1c(C)c(C(=O)O)n(C)c1C
